# Values joined by “and” are separate entries in the source; they are usually repeats but may differ in a detail not shown here. Equal entries are not always repeated. In all, about 380,000 compounds went through this assay and about 1,300 (0.34%) were called active.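 The calls were made as follows: active = drop in luminescence signal, shown as inhibition above about 50% in the replicate tests (limit read from the data, passing the limit was not always enough); inconclusive = probably only some replicates passing the limit; inactive = the rest.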 Shown is part of a subset that was picked to be rich in actives. Where a structure was tested more than once in an assay, its records may differ in their call.
# Tested on: Drosophila bursicon receptor LGR2 (rickets)
# Assay: inhibitors of bursicon-induced LGR2 CRE-luciferase signal, primary screen, cell-based, HEK293, CRE-luciferase reporter, bursicon stimulation (AID 720647);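 also: agonist challenge used bursicon conditioned medium at about half maximal strength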
# Settings: bursicon-stimulated, 4 h, at 9.99 µM, stronger effect = higher value
row,SMILES,inhibition
1,N#C[C@@H]1[C@@H](c2ccc(C#Cc3cccc(F)c3)cc2)[C@@H](CO)N1C(=O)C1CCC1,-19.3% (inactive)
2,COc1ccc2c3c([nH]c2c1)[C@H](CO)N(Cc1ccccc1Cl)CC31CN(C(=O)C2CC2)C1,6.3% (inactive)
3,CCC(=O)Nc1ccc2c(c1)OC[C@H](C)N(CC1CCCCC1)C[C@@H](C)[C@H](OC)CN(C)C2=O,4.64% (inactive)
4,C/C(=N/OC(=O)c1cccc(C(F)(F)F)c1)c1cnccn1,16.7% (inactive)
5,C[C@@H]1CN([C@@H](C)CO)C(=O)CCCn2cc(nn2)CO[C@H]1CN(C)Cc1ccc(C(=O)O)cc1,6.13% (inactive)
6,C[C@@H]1CN([C@@H](C)CO)C(=O)c2cc(-c3ccc(C#N)cc3)cnc2O[C@@H]1CN(C)Cc1cccnc1,21.1% (inactive)
7,Clc1ccc(-c2cc(C3CCNCC3)[nH]n2)c(Cl)c1,2.21% (inactive)
8,CCOc1ccc(NC(=O)N2CCN(CC)CC2)cc1,-10.6% (inactive)
9,COc1ccc(S(=O)(=O)N(C)C[C@@H]2Oc3c(NS(=O)(=O)c4ccccc4)cccc3C(=O)N([C@@H](C)CO)C[C@@H]2C)cc1,-7.82% (inactive)
10,C[C@H](CO)N1C[C@H](C)[C@H](CN(C)CC2CC2)OCCCC[C@H](C)Oc2ccc(NC(=O)c3ccncc3)cc2C1=O,-8.96% (inactive)
11,O=S(=O)(Nc1ccc(O)c2ccccc12)c1ccc(OC(F)(F)F)cc1,58.8% (active)
12,C[C@H]1CN([C@@H](C)CO)C(=O)c2cccc(NC(=O)CCCCCC(=O)Nc3ccccc3N)c2O[C@H]1CN(C)C(=O)Nc1ccccc1,0.187% (inactive)
13,C[C@H]1CN([C@@H](C)CO)C(=O)c2cc(NC(=O)C3CCCCC3)ccc2O[C@H]1CN(C)C(=O)Nc1ccccc1,2.55% (inactive)
14,CN(C)CCNC(=O)c1ccc(Cl)c2cc3ccccc3nc12,86.6% (active)
15,Cc1cc(C(=O)CSc2nc(N)cc(=O)[nH]2)c(C)n1-c1cccc(F)c1,1.57% (inactive)
16,Cc1cnc(NC(=O)c2ccccn2)s1,59.5% (active)
17,CSc1ncnc2c1ncn2CCCNCc1ccco1,-1.41% (inactive)
18,CCCC(=O)N1CC2(CN(C(=O)NC(C)C)C2)c2c([nH]c3cc(OC)ccc23)[C@@H]1CO,0.057% (inactive)
19,CCOC(=O)C(=O)C1C(=O)Nc2ccccc21 (configuration not stated),-14.6% (inactive)
20,COC(=O)Nc1ncc(CN2C(=O)c3ccccc3C2=O)s1,-22.5% (inactive)
21,Nc1nc2c(Br)ccc(Br)c2cc1C(=O)NCCc1ccccc1,-7.19% (inactive)
22,CCC(=O)N1CCC2(CC1)CN(S(C)(=O)=O)[C@@H](CO)c1c2c2ccc(OC)cc2n1C,-17.4% (inactive)
23,C[C@H]1CN([C@@H](C)CO)C(=O)c2cccc(NS(=O)(=O)c3ccccc3)c2O[C@@H]1CN(C)S(=O)(=O)c1cn(C)cn1,6.37% (inactive)
24,CCN(CC)C(=O)Cn1cc(S(=O)(=O)CC(=O)NCc2ccc3c(c2)OCO3)c2ccccc21,-11.7% (inactive)

row,SMILES,inhibition
1,CSc1ncnc2c1ncn2CC(=O)C1CCC2C3CCC4=CC(=O)CCC4(C)C3CCC12C (configuration not stated),89.8% (active)
2,CO[C@@H]1CN(C)C(=O)c2cc(NS(C)(=O)=O)ccc2OC[C@@H](C)N(C(=O)C2CCC2)C[C@@H]1C,-11.1% (inactive)
3,Cc1cc(C)nc(NS(=O)(=O)c2ccc(N/C=C\C(=O)c3cccs3)cc2)n1,0.601% (inactive)
4,Cc1nc(-c2ccccc2)cn2c1nc1ccccc12,3% (inactive)
5,Clc1ccc(-c2cc(-c3ccccn3)on2)c(Cl)c1,80% (active)
6,C=CC[n+]1c(-c2ccc(C)cc2)csc1NNC(=O)Nc1ccccc1,6.29% (inactive)
7,COc1ccc2c3c(n(C)c2c1)[C@H](CO)N(Cc1ccccc1)CC31CN(C(=O)c2ccccc2F)C1,13.5% (inactive)
8,CS(=O)(=O)N1[C@@H](C#N)[C@H](c2ccc(C#CC3CCCCC3)cc2)[C@@H]1CO,-5.08% (inactive)
9,C[C@@H]1CN([C@@H](C)CO)S(=O)(=O)c2ccc(C#CCN(C)C)cc2O[C@H]1CN(C)C(=O)C1CC1,6.68% (inactive)
10,COc1cccc2cc(C(N)=O)/c(=N\NC(=O)c3ccccc3)oc12,72.2% (active)
11,COCC(=O)N1[C@H](CNC(=O)c2ccccn2)[C@H](c2ccccc2)[C@@H]1CO,0.589% (inactive)
12,O=C(NC1=CC(=O)c2ccccc2C1=O)c1ccccc1,61.4% (active)
13,C[C@H]1CN([C@@H](C)CO)C(=O)c2ccccc2-c2ccccc2CO[C@H]1CN(C)S(=O)(=O)c1cccc(C#N)c1,-1.55% (inactive)
14,O=c1c2c(nc3cc(-c4cccc(Cl)c4)[nH]n13)CCCC2,53.6% (active)
15,Cc1ccc2nc(-c3ccc(Br)cc3)cn2c1,96.2% (active)
16,COCC(=O)N1CCCCN2[C@H](CO)[C@H](c3ccc(C#Cc4ccc(OC)cc4)cc3)[C@H]2C1,-13.1% (inactive)
17,COCCCN(C(=O)Cn1ncc2c(=O)oc3ccc(C)cc3c21)C(C)c1ccncc1 (configuration not stated),0.725% (inactive)
18,Cc1ccc(-c2cn3cc(C)ccc3n2)cc1,102% (active)
19,O=C(C[C@H]1C=C[C@H](NC(=O)Cc2ccccn2)[C@@H](CO)O1)NCCc1ccccc1,12.4% (inactive)
20,Cc1ccc(S(=O)(=O)Nc2ccc3c(c2)C(=O)N([C@H](C)CO)C[C@H](C)[C@H](CN(C)S(=O)(=O)c2ccc(F)cc2)O3)cc1,2.4% (inactive)
21,O=C(CCc1ccccc1F)N1CCN(c2ccccc2)CC1,-17% (inactive)
22,CCc1sc(N2[C@@H](C#N)[C@@H](c3ccccc3-c3ccccc3)[C@@H]2CO)nc1C,0.259% (inactive)
23,O=C(Cn1cc(/C=N/NC(=O)c2cccc(C(F)(F)F)c2)c2ccccc21)Nc1ccc(F)cc1,13.4% (inactive)
24,C[C@@H]1CCCCO[C@H](CN(C)S(=O)(=O)c2cn(C)cn2)[C@H](C)CN([C@H](C)CO)C(=O)c2cc(N(C)C)ccc2O1,10.5% (inactive)

row,SMILES,inhibition
1,Cn1cnc(S(=O)(=O)N2C[C@@H]3N[C@H](C2)C3c2ccc(-c3ccccc3F)cc2)c1 (some centres not stated),53% (active) and -30.1% (inactive)
2,CO[C@H]1CN(C)C(=O)c2cc(NC(=O)Nc3ccc4c(c3)OCO4)ccc2OC[C@@H](C)NC[C@@H]1C,-36.2% (inactive)
3,COc1ccc2c3c([nH]c2c1)[C@@H](CO)N(C)CC31CCN(S(=O)(=O)c2ccc(C)cc2)CC1,0.296% (inactive)
4,C[C@@H]1CN([C@@H](C)CO)S(=O)(=O)c2ccc(Br)cc2O[C@@H]1CN(C)C(=O)C1CCCCC1,-1.83% (inactive)
5,CCOC(=O)C1=C(c2ccc(OC)cc2)C(=O)c2ccccc2C1=O,99.6% (active)
6,Cn1cnc(S(=O)(=O)N2C[C@@H]3N[C@H](C2)C3c2ccc(/C=C/c3ccccc3)cc2)c1 (some centres not stated),7.15% (inactive) and -2.81% (inactive)
7,COc1ccc(-c2ccc3c(c2)[C@@H]2[C@@H](CCN2S(=O)(=O)c2ccccc2F)[C@H](CO)N3)cc1,-25.5% (inactive)
8,C[C@H](NC(=O)C[C@@H]1CC[C@@H]2[C@H](COC[C@@H](O)CN2Cc2cc(F)ccc2F)O1)c1ccccc1,4.84% (inactive)
9,CC(=O)NC(c1ccccc1)c1nc(-c2ccccc2C)cs1 (configuration not stated),-19.2% (inactive)
10,C[C@H](CO)N1C[C@H](C)[C@H](CN(C)Cc2ccccc2)OCCCC[C@H](C)Oc2ccc(NC(=O)Cc3ccccc3)cc2C1=O,24% (inactive)
11,N#C[C@@H]1[C@@H](c2ccc(C3=CCCCC3)cc2)[C@@H](CO)N1C(=O)c1cccc(F)c1,7.91% (inactive)
12,CC(C)C(=O)NC(NC(=S)NC1CCS(=O)(=O)C1)C(Cl)(Cl)Cl (configuration not stated),-0.282% (inactive)
13,C[C@@H]1CN([C@H](C)CO)C(=O)c2cc(-c3ccccc3)cnc2O[C@H]1CN(C)C(=O)NC1CCCC1,9.83% (inactive)
14,C=CCN1CCN(C(=O)CCCc2ccccc2)CC1,66.7% (active)
15,O=C(C[C@H]1C=C[C@@H](NC(=O)C2CCOCC2)[C@@H](CO)O1)NCC1CCCCC1,25% (inactive)
16,COc1cccc2cc(/C(C)=N/NC(=O)c3ccco3)oc12,-27.1% (inactive)
17,O=C(C[C@H]1C=C[C@H](NC(=O)CC2CC2)[C@@H](CO)O1)NCc1ccccc1,-1.04% (inactive)
18,C[C@@H]1CN([C@@H](C)CO)C(=O)c2cc(NS(=O)(=O)c3ccccc3)ccc2O[C@H]1CN(C)S(=O)(=O)c1ccc(Cl)cc1,13.5% (inactive)
19,O=C1CN(Cc2ccccc2)C[C@H]2[C@H](c3ccc(-c4ccccc4)cc3)[C@@H](CO)N12,-6.09% (inactive)
20,Cc1ccc2oc(=O)c3cnn(CC(=O)N4CCCCCC4)c3c2c1,15.6% (inactive)
21,CN1C(=O)c2cc(NC(=O)C3CC3)ccc2OC[C@H]2O[C@H](CC(=O)O)CC[C@H]21,-1.87% (inactive)
22,CCOC(=O)C(=Cc1ccccc1)C(=O)c1ccccc1,90.8% (active)
23,COCC(=O)Nc1ccc2c(c1)[C@H]1C[C@@H](CC(=O)NCc3ccccc3F)O[C@H](CO)[C@H]1O2,-12.4% (inactive)
24,C[C@@H]1CCCCO[C@@H](CN(C)C)[C@@H](C)CN([C@H](C)CO)C(=O)c2cc(N(C)C)ccc2O1,-6.42% (inactive)
